From PubChem BioAssay
This is a sample that favours compounds with a hit; in the whole collection about 27% have one here.
CYP2C19 act – cytochrome P450 2C19 (human) activation; P33261; recombinant CYP2C19, luciferin-H EGE luminescence; stronger effect = higher value; 0 = fully inhibited enzyme, 1 = untreated enzyme; activation factor at 5 µM; 96,000 tested, under 10 active;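 active = activation factor of at least 2 at 5 µM in the primary screen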
CYP2C9 act – increases human cytochrome P450 2C9 activity; P11712; recombinant CYP2C9, luciferin-H conversion, luminescence; stronger effect = higher value; factor 1 = untreated enzyme, 0 = blocked; activation factor at 5 µM; 96,000 compounds, 1.4% hits;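 active = activation factor of 2 or more for CYP2C9 at a 5 µM dose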
Target sequence (P11712 whole entry, looked up): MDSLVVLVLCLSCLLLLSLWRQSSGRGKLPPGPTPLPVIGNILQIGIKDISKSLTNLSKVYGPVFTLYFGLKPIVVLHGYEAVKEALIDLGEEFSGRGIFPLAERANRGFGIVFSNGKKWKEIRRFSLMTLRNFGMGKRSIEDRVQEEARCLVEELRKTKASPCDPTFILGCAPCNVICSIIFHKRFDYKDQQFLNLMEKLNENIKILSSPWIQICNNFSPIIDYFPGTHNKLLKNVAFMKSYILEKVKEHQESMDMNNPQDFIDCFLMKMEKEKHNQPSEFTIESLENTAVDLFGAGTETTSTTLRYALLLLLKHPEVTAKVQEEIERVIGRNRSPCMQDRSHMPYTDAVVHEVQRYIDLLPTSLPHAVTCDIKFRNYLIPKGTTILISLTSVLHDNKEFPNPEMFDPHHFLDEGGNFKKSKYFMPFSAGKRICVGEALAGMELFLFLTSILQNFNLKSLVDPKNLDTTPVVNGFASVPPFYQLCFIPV
CYP2C19 inhib – inhibitors of human CYP2C19; 96,000 compounds, 21% hits; AID 778; CYP2C19 Supersomes, luciferin-H EGE luminescence, 30 min; P33261; inhibition, % at 5 µM;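 active = CYP2C19 inhibition above a set limit at 5 µM in the primary screen, cut at about 50% in these data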
CYP2C9 inhib – human CYP2C9 inhibition; CYP2C9 Supersomes, luciferin-H conversion, luminescence; P11712; 96,000 compounds, 20% hits; inhibition, % at 5 µM;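 active = blocking of liver enzyme CYP2C9 beyond about 50% at 5 µM, limit read from the data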
EphB4 antag – blocks human EphB4 binding to ephrin-B2. P54760. EphB4 LBD / TNYL-RAW-Alexa532 peptide, fluorescence polarization. inhibition, % at 7 µM. 97,000 compounds, 0.15% hits. AID 720;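 active = inhibition above the screen-wide mean inhibition plus 3 SD, cut at about 15% in these data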
Each line names hits and unclear results; the compound was inactive in the other large screens.

COc1cc(C)c(CNc2ccc(OC)c(OC)c2)cc1C	CYP2C19 inhib 97
CCC(c1nnnn1Cc1ccc2c(c1)OCO2)N1CCN(c2ccc(F)cc2)CC1 (configuration not stated)	CYP2C9 inhib 87
CC1CN(Cc2ccccc2)c2nc3c(c(=O)n(C)c(=O)n3C)n2C1 (configuration not stated)	none
O=[N+]([O-])c1ccc(N=Nc2ccc(O)cc2O)cc1	CYP2C19 inhib 69, CYP2C9 inhib 57
CCOC(=O)C1CCCN(C(=O)Cn2nc(CC)n3c(cc4sccc43)c2=O)C1 (configuration not stated)	CYP2C19 inhib 83.8
O=C(CN1CCCCCC1)Nc1ccccc1F	CYP2C19 inhib 63.1
COc1ccc(C(=O)N/N=C/c2ccc3cccc(OCc4ccccc4)c3n2)cc1	none
COc1cc(C(=O)NCCCCCC(=O)O)cc(OC)c1OC	none
O=C(Nc1ccc(F)cc1)c1cccnc1N1CCCCC1	CYP2C19 inhib 75.1, CYP2C9 inhib 62.0
CCOC(=O)C1=C(C)N=c2s/c(=C\c3ccncc3)c(=O)n2C1c1ccc2c(c1)OCO2 (configuration not stated)	CYP2C19 inhib 85, CYP2C9 inhib 85 (no result: EphB4 antag)
O=C(CSc1nnc(Cc2ccccc2)o1)NCCN1C(=O)CSC1=O	none
Cc1csc(NC(=O)C2CCCN2C(=O)Oc2ccccc2)n1 (configuration not stated)	none (no result: EphB4 antag)
CC(C)(C)OC(=O)NCCc1nnc(SCc2ccccc2Cl)o1	CYP2C19 inhib 82, CYP2C9 inhib 77
N#CCCCCn1c(-c2cncs2)nc2ccccc21	CYP2C19 inhib 55.8
CCCCN(CC)c1nc(-c2ccncc2)nc2ccccc12	CYP2C19 inhib 96, CYP2C9 inhib 94
Nc1nonc1-c1noc(COc2ccccc2Cl)n1	CYP2C19 inhib 86.3
COc1cccc(OCc2nc3c4cnn(-c5ccccc5)c4ncn3n2)c1	CYP2C19 inhib 53.2
Cc1cccc(NC(=O)CSc2nc(COc3ccccc3)nc3ccccc23)c1C	CYP2C9 inhib 90
Cc1cc(C(=O)COc2cccc(-n3cnnn3)c2)c(C)n1-c1ccccc1	CYP2C19 inhib 86
COc1ccc(NC(=O)CCS(=O)(=O)c2ccc3c(c2)CCCN3C(C)=O)cc1	none
CC(/C=N/n1c(-c2ccccc2)n[nH]c1=S)=C\c1ccco1	none
O=C(c1ccco1)N1CCN(c2ncnc3c2cnn3-c2ccccc2)CC1	none
O=C(Nc1nc(-c2cccs2)c(-c2ccccc2)s1)c1ccco1	CYP2C19 inhib 66, CYP2C9 inhib 96
CC1CCCCN1C(=O)CN1C(=O)CN(C)C(=O)c2ccccc21 (configuration not stated)	none
O=C(COc1ccccc1Cl)N1CCN(c2ccc([N+](=O)[O-])c(N3CCOCC3)c2)CC1	CYP2C9 inhib 85
CCn1c(SCC(=O)Nc2sc3c(c2C#N)CCC(C(C)(C)C)C3)nnc1-c1ccco1 (configuration not stated)	none
Cc1ccc(O)c(N=CC2=C(O)c3ccccc3C2=O)c1	CYP2C9 inhib 79
Cc1ccc(-c2noc(C3CCCCC3)n2)cc1	none
Cc1ccc(CSc2sc(C(=O)c3ccccc3)c(N)c2C#N)cc1	CYP2C9 inhib 61
CCCn1c(Cc2ccccc2)nnc1SCC(=O)N1CCOCC1	none
CCOC(=O)c1c(NC(=O)CSc2nnc(C)s2)sc2c1CCCCC2	CYP2C9 inhib 55
CCCCCCc1nnc(N)s1	none
Cc1cc(-c2ccc(Cl)cc2)oc(=O)c1NC(=O)c1ccccc1	none
COc1ccc(-c2cc(C(=O)Nc3nc4c(C)cccc4s3)c3ccccc3n2)cc1OC	none
COc1ccccc1-c1nnc(NC(C)=O)s1	CYP2C9 act 2.1
CCOC(=O)Cn1cc(-c2ccccc2)nn1	none (no result: EphB4 antag)
Cc1cccc(NC(=O)CSc2nc3ccc(N4C(=O)c5ccccc5C4=O)cc3s2)c1C	CYP2C9 inhib 70
CCOc1ccc(C(C)(O)CN2CCOCC2)cc1 (configuration not stated)	none
CCCCCn1c(=O)[nH]c2cc(C(=O)NCc3ccc4c(c3)OCO4)ccc2c1=O	none
CC1CCCC/C1=N/Nc1ccc([N+](=O)[O-])cc1[N+](=O)[O-] (configuration not stated)	none
Cc1ccc(S(=O)(=O)N2CCOCC2)cc1C(=O)NCc1ccc2c(c1)OCO2	none
Cc1ccc(-n2nnnc2Sc2nc([N+](=O)[O-])nn2C)c(C)c1	none (no result: CYP2C19 act, CYP2C9 act, CYP2C19 inhib, CYP2C9 inhib)
CCOC(=O)CNc1nc(-c2ccncc2)nc2ccccc12	CYP2C9 inhib 58
O=C(c1c(F)cccc1F)N(Cc1ccccn1)C1CC1	none
CC(C)C(NC(=O)C1CCCCC1)C(=O)N1CCN(c2ccc(F)cc2)CC1 (configuration not stated)	none
O=C(O)c1cnn2c(C(F)F)cc(C(F)F)nc12	none (no result: CYP2C19 act, CYP2C9 act, CYP2C19 inhib, CYP2C9 inhib)
CCOC(=O)c1sc(=S)n(CC)c1N	CYP2C19 inhib 84, CYP2C9 inhib 72 (no result: EphB4 antag)
CC1(C)Nc2ccccc2N(CCC(=O)N2CCOCC2)C1=O	none
N#C/C(=N\Nc1ccccc1F)C(=N)N1CCCCC1	none (no result: CYP2C19 act, CYP2C9 act, CYP2C19 inhib, CYP2C9 inhib)
Cc1cccc(Nc2nc(N)nc(CSc3nccn3C)n2)c1	none
O=S(=O)(c1cccs1)N1CN(Cc2ccccc2)c2nc3ccccc3nc21	none
Cc1nc(N)c(C#N)c(-c2ccccc2)c1C	none
CCc1ccc(NC(=O)CCn2cccc2)cc1	CYP2C19 inhib 71
O=S(=O)(NCCSc1ccccc1)c1cccs1	CYP2C19 inhib 80.1
CCn1nc(NC(=O)c2ccco2)c2cc3ccccc3nc21	none
CC(C)CC(=O)NC(NCC1CCCO1)C(Cl)(Cl)Cl (configuration not stated)	CYP2C19 inhib 57
CCn1c(=O)cc(OCC(=O)Nc2cc(C)ccn2)c2ccccc21	none (no result: CYP2C19 act, CYP2C9 act, CYP2C19 inhib, CYP2C9 inhib)
